Assay [1] addresses Peroxisome proliferator-activated receptor delta (Homo sapiens) (UniProt Q03181). The experiment in a line: qHTS assay for small molecule agonists of peroxisome proliferator-activated receptor delta signaling (AID 588534).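 Note: 0% = DMSO basal wells and 100% = positive control agonist at 10 µM.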 The method in brief: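 Cells carrying a PPAR-delta beta-lactamase reporter were treated with compounds for 18 h at 37 °C in agonist mode. CCF4 fluorescence was read after 2 h; EC50 and efficacy from Hill fits.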

A short description of assay [2]: qHTS assay for small molecule antagonists of peroxisome proliferator-activated receptor delta signaling (AID 588535; active = well fitted inhibition curve with a large enough effect in the signal ratio, with a control signal flat, not every such curve was filed as active; the % refers to the signal ratio;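 for max response: cells co-treated with a PPAR-delta agonist as stimulator during compound exposure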). The conditions noted are these: HEK293T PPARd-UAS-bla, beta-lactamase FRET ratio, 18 h; 460 nm channel. The essentials:
(§1)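 HEK293T PPAR-delta-UAS-bla cells, 4000/well, 2% charcoal/dextran FBS; 5 h 37 C; cpd titration; 18 h 37 C; CCF4 2 h RT; FI 460/530 nm; Hill fit → IC50, efficacy.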
For orientation: qHTS replaces the single test concentration by a dilution series.

The target in assay [3] is Peroxisome proliferator-activated receptor delta (Homo sapiens) (UniProt Q03181). The assay is described as above. The essentials: as §1
Peroxisome proliferator-activated receptor delta (Homo sapiens), sequence (Q03181 whole entry, looked up): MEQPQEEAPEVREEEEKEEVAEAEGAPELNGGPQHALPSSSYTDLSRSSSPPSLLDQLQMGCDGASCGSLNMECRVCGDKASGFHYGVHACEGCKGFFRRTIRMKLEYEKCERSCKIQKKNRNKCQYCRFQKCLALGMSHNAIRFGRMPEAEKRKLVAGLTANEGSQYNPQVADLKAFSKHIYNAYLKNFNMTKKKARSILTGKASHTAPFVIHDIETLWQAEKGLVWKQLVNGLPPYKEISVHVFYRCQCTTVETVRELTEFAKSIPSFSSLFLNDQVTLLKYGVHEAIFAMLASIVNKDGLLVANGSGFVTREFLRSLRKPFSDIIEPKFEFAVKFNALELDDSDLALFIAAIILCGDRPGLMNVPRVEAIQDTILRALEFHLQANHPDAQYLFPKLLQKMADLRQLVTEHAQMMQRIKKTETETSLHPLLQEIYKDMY
Assay [4] has as its target Vitamin D3 receptor (Homo sapiens) (UniProt P11473). Kind of assay: qHTS assay for small molecule agonists of vitamin D receptor signaling (AID 588543).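 Note: 0% = DMSO basal and 100% = reference agonist control.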 The essentials:
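Reporter cells (HEK293T, VDR-UAS-bla) were seeded in medium with 2% charcoal-stripped serum and incubated 5 h, then compounds in concentration series were added for 16 h at 37 °C. Stimulation was scaled between DMSO basal and 50 nM 1α,25-dihydroxyvitamin D3.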

The target in assay [5] is Thyroid hormone receptor beta (Homo sapiens) (UniProt P10828). The experiment in a line: qHTS assay for small molecule agonists of thyroid hormone receptor beta signaling (AID 588545).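 Note: 0% = DMSO only and 100% = 10 nM T3.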 The method in brief:
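Beta-lactamase reporter activity under TR response element control is measured in HEK 293 cells after 18 hrs compound exposure. Signal is ratiometric CCF4 fluorescence, 460/530 nm.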

The nature of assay [6]: qHTS assay for small molecule antagonists of retinoid X receptor alpha signaling (AID 588546; active = well fitted inhibition curve with a large enough effect in the signal ratio, with a control signal flat, not every such curve was filed as active; the % refers to the signal ratio;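 note: cells stimulated with 9-cis-retinoic acid as agonist; % is set by controls: 0 for no effect and ±100 for the full control effect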). Particulars: HEK293T RXRa-UAS-bla, beta-lactamase ratio, antagonist mode; measured here: W530 green channel, cytotoxicity proxy. The essentials:
(§2)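 Beta-lactamase reporter inhibition, read as CCF4 fluorescence ratio (ex 405, em 460/530 nm) after 2 h at RT. HEK293T UAS-bla cells, 2500/well, were stimulated with 9-cis-RA at 500 or 100 nM final alongside test compound for 18 h at 37 C.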

Assay [7] concerns the target Retinoic acid receptor RXR-alpha (Homo sapiens) (UniProt P19793). The description is as above. Particulars: HEK293T RXRa-UAS-bla, beta-lactamase ratio, antagonist mode. The essentials: as §2
In assay [8] the target is Thyroid hormone receptor beta (Homo sapiens) (UniProt P10828). The experiment in a line: qHTS assay for small molecule antagonists of thyroid hormone receptor beta signaling (AID 588547; active = well fitted inhibition curve with a large enough effect in the signal ratio, with a control signal flat, not every such curve was filed as active; the % refers to the signal ratio;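 note: cells stimulated with 0.4 nM T3 agonist during compound exposure; series mostly up to about 77 µM; % is set by controls: 0 for no effect and ±100 for the full control effect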). The conditions noted are these: TR-UAS-bla HEK293, beta-lactamase ratio, antagonist mode, 18 h. The method in brief:
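Inhibition of T3-driven (0.4nM final) beta-lactamase reporter activity was measured over 0.59 nM to 92 uM compound after 18 h at 37 C. The cells were GripTite HEK293 TR-UAS-bla in charcoal/dextran-stripped serum, with CCF4 ratio read-out and IC50 from Hill fits.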

A short description of assay [9]: qHTS assay for small molecule agonists of the antioxidant response element (ARE) signaling pathway (AID 651741; active = well fitted activation curve with a large enough effect in the signal ratio; the % refers to the signal ratio; note: potency is the fitted concentration of half-maximal effect; for activation: % of control where 0% means no effect). The method in brief: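 Quantitative HTS in HepG2 cells stably expressing an ARE-beta-lactamase reporter; 16 h compound exposure at 37 C, followed by 2 h room-temperature incubation with LiveBLAzer B/G FRET substrate and fluorescence measurement.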
A short description of assay [10]: qHTS assay for small molecule activators of the p53 signaling pathway (AID 651743; active = well fitted activation curve with a large enough effect in the signal ratio, not every such curve was filed as active; the % refers to the signal ratio; note: series mostly up to about 92 µM; % of control where 0% means no effect). Particulars: HCT-116 p53RE-bla, beta-lactamase FRET ratio, 16 h; activation: stronger effect = higher value. The method in brief:
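Read-out is fluorescence intensity from the LiveBLAzer B/G FRET substrate, added for 2 hours at room temperature after HCT-116 p53RE-bla cells had been incubated with compounds for 16 hours at 37 C.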

Assay [11] can be described thus: qHTS assay for environmental chemicals that activate the Aryl hydrocarbon Receptor (AhR) signaling pathway (AID 651777; active = well fitted curve in the direction sought with a large enough effect; an effect the other way counts as inactive or inconclusive; note: nearly all actives have a fitted effect of over 15% in size; note: potency is the fitted concentration of half-maximal effect; for activation: % of control where 0% means no effect). Particulars: 1A2-DRE human hepatoma cells, luciferase, 24 h; activation: stronger effect = higher value. The essentials: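 Luminescence (One-Glo, 30 min, room temperature) reports AhR-driven luciferase in stably transfected human hepatoma cells bearing DRE and CYP1A2 promoter. Cells (1,200/well) were treated with compound for 24 hr at 37 C in qHTS format.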

Assay [12] concerns the target Peroxisome proliferator-activated receptor alpha (Homo sapiens) (UniProt Q07869). Kind of assay: qHTS assay for small molecule agonists of the peroxisome proliferator-activated receptor alpha (PPARalpha) signaling pathway (AID 651778; active = well fitted curve in the direction sought with a large enough effect; an effect the other way counts as inactive or inconclusive; note: % of control where 0% means no effect). The conditions noted are these: PathHunter PPARalpha complementation, chemiluminescence, 6 h; max response: stronger effect = higher value. The essentials: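 Chemiluminescence from complemented enzyme reported PPARalpha activation in cells after 6 hr of compound treatment at 37 C. The detection reagent was incubated for 60 min at room temperature, and compounds were scored as agonists.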

Assay [13] is described as follows: qHTS assay for small molecule agonists of the antioxidant response element (ARE) signaling pathway measured by Nrf2-dependant transcriptional activity (AID 720636; active = well fitted curve in the direction sought with a large enough effect in the repeat runs; an effect the other way counts as inactive or inconclusive; note: % of control where 0% means no effect). The essentials:
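Nrf2-dependent transcription read as ONE-Glo luciferase signal from ARE-luc HepG2 reporter cells after 16 hr compound treatment at 37 C, 5% CO2, in assay medium with 1% dialyzed FBS.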

Assay [14] in a line: qHTS assay for small molecule agonists of the antioxidant response element (ARE) signaling pathway measured by Nrf2-dependant transcriptional activity - cell viability counter screen (AID 720653; active = well fitted curve in the direction sought with a large enough effect in the repeat runs; an effect the other way counts as inactive or inconclusive; note: % is set by controls: 0 for no effect and ±100 for the full control effect). The conditions noted are these: ARE-bla HepG2 viability, CellTiter-Glo ATP luminescence, 16 h; max response: stronger effect = lower value. The essentials:
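Cytotoxicity counter screen: intracellular ATP quantified by CellTiter-Glo luminescence in the same ARE-bla HepG2 plates, after 16 h compound exposure and a 2 h beta-lactamase substrate step.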

Assay [15] can be described thus: qHTS assay for cell viability of HEK293 cells (AID 743288; active = well fitted curve in the direction sought with a large enough effect; an effect the other way counts as inactive or inconclusive; note: % is set by controls: 0 for no effect and ±100 for the full control effect; nearly all actives have a fitted effect of over 50% in size). Particulars: ATP luminescence (CellTiter-Glo), 18 h; max response: stronger effect = lower value. The method in brief:
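HEK293 parental, 2,000 cells/well; ≥5 h pre-incubation 37 C; pintool compound addition; 18 h, 37 C; CellTiter-Glo 30 min RT; luminescence read.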

The nature of assay [16]: qHTS assay for cell viability of the p53RE-bla HCT-116 cell line (AID 743292; active = well fitted curve in the direction sought with a large enough effect; an effect the other way counts as inactive or inconclusive; note: % is set by controls: 0 for no effect and ±100 for the full control effect; nearly all actives have a fitted effect of over 55% in size). The method in brief: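 ATP-based luminescent viability (CellTiter-Glo, 30 min RT) after 16 h compound treatment at 37 C of p53RE-bla HCT-116 cells, seeded at 4,000 cells/well and rested 5 h before dosing.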
For assay [17], the target named is Nuclear receptor subfamily 1 group I member 2 (Rattus norvegicus) (UniProt Q9R1A7). The experiment in a line: qHTS assay for small molecule activators of the rat pregnane X receptor (rPXR) signaling pathway (AID 651751; call rule not given here; note: 0% is about no effect). The conditions noted are these: rPXR reporter cells, luciferase (One-Glo), 24 h.
Nuclear receptor subfamily 1 group I member 2 (Rattus norvegicus), sequence (Q9R1A7 whole entry, looked up): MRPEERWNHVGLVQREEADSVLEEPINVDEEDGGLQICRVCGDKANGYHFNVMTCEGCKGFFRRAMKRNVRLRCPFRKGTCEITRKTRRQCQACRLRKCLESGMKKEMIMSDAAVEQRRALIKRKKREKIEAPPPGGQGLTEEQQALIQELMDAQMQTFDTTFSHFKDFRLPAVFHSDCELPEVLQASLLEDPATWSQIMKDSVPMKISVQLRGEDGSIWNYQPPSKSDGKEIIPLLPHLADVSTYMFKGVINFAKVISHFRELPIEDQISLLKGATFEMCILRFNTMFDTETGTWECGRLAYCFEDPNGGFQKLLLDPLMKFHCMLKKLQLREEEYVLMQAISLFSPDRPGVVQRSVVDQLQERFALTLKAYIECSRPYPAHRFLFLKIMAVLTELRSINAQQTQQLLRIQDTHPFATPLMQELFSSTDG
The target of assay [18] is Bile acid receptor (Homo sapiens) (UniProt Q96RI1). Kind of assay: qHTS assay for small molecule antagonists of farnesoid X receptor signaling (AID 588526). Note: % is set by controls: 0 for no effect and ±100 for the full control effect. The method in brief: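 Beta-lactamase reporter antagonist mode: HEK293T FXR-UAS-bla cells, titrated compound, CDCA stimulation, 16 h 37 C, CCF4 dye 2 h RT. Data normalized to CDCA 50 uM and DMSO; Hill-fit IC50.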
Bile acid receptor (Homo sapiens), sequence (Q96RI1 whole entry, looked up): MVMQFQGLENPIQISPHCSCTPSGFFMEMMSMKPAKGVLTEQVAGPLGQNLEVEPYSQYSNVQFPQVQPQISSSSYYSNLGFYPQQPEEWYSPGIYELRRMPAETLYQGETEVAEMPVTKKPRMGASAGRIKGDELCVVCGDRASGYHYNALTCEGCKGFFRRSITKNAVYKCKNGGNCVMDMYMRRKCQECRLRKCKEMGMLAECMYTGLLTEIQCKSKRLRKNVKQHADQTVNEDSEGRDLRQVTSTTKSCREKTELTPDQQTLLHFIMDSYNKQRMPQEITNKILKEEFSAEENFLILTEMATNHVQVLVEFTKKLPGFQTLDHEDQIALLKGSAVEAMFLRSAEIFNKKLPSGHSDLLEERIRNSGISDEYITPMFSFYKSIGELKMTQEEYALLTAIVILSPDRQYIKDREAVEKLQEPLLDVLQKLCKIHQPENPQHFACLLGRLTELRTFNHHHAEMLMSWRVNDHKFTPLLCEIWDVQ

In assay [19] the target is Retinoic acid receptor RXR-alpha (Homo sapiens) (UniProt P19793). Kind of assay: qHTS assay for small molecule agonists of retinoid X receptor alpha signaling (AID 588544).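 Note: 0% = DMSO basal wells and 100% = reference agonist.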
Retinoic acid receptor RXR-alpha (Homo sapiens), sequence (P19793 whole entry, looked up): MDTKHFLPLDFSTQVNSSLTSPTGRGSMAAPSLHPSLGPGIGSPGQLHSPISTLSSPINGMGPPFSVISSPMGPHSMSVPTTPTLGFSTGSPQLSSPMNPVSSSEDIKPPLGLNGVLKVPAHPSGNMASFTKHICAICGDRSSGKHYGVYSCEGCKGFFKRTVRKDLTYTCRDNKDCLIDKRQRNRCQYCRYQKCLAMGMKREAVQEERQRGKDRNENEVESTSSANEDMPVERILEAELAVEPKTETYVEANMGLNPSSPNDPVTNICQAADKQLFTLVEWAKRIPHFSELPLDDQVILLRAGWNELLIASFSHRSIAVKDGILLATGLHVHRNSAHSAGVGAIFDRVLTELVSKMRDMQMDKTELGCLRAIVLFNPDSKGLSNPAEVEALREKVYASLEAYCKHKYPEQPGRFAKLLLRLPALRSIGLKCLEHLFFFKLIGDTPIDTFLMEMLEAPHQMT
The target in assay [20] is Bile acid receptor (Homo sapiens) (UniProt Q96RI1). The experiment in a line: qHTS assay for small molecule agonists of farnesoid X receptor signaling (AID 588527).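 Note: series mostly up to about 77 µM; 0% = vehicle basal and 100% = reference agonist.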 Particulars: HEK293T FXR-UAS-bla, beta-lactamase ratio, 16 h; activation: stronger effect = higher value. The essentials: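 Quantitative HTS used FXR-UAS-bla HEK293T cells with 16 h compound incubation at 37 C. EC50 values came from concentration-response curves normalized to chenodeoxycholic acid.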

Inconclusive results are not listed. Activity calls are given as the source filed them. Unless noted, calls come from the whole dose curve.

Peroxisome proliferator-activated receptor alpha (Homo sapiens), sequence (Q07869 whole entry, looked up): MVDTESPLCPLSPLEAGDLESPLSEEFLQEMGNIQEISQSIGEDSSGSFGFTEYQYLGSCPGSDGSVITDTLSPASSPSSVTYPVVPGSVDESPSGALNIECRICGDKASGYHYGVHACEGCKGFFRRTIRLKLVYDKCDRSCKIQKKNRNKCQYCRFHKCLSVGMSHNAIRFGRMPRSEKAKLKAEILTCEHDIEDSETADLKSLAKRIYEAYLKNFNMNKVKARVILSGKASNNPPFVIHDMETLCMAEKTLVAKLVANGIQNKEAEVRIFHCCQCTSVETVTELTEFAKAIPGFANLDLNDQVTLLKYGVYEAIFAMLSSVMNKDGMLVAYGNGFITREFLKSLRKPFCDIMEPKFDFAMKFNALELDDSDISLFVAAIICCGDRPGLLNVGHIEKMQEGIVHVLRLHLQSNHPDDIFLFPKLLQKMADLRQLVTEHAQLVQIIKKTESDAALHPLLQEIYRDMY
Vitamin D3 receptor (Homo sapiens), sequence (P11473 whole entry, looked up): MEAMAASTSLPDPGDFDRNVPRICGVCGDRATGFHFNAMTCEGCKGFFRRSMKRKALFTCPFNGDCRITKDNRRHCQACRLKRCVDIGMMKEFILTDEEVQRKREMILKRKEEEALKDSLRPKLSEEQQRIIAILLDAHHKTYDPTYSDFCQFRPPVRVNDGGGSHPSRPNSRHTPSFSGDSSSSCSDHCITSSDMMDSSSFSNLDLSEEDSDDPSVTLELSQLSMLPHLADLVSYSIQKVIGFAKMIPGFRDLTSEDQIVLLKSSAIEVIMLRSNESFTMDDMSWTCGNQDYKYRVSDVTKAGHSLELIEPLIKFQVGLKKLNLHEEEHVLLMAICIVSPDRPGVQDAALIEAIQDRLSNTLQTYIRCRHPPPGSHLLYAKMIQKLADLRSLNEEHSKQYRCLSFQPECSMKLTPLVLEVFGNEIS
Thyroid hormone receptor beta (Homo sapiens), sequence (P10828 whole entry, looked up): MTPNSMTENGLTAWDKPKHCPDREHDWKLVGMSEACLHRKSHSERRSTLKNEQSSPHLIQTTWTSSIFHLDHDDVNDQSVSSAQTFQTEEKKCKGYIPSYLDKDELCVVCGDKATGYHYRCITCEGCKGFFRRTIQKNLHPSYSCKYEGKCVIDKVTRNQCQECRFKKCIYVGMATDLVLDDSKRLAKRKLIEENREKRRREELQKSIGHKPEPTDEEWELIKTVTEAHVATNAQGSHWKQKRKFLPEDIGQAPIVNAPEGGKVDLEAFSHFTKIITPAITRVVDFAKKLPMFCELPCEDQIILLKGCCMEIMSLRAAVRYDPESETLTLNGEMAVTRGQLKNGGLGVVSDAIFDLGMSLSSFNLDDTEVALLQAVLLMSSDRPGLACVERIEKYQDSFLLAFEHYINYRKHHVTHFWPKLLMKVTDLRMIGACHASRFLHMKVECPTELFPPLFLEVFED

As for `CCCOc1nn(C(=O)NS(=O)(=O)c2ccccc2C(=O)OC)c(=O)n1C`, the outcome in assay [1] and in [4] was inactive. In addition, the max response is 41% in assay [2]; -18% in assay [6]; -2.92% (inactive) in assay [7]; 0.0457% (inactive) in assay [12]; -11.6% (inactive) in assay [14]; -4.57% (inactive) in [15]. In addition, in [17], the max response is 4.67% (inactive). Further, the Potency result in assay [3], in [5], in [9], in assay [13] and in [16] was “inactive” in each case. Also, the activity change % (negative = inhibition) in assay [8] is 10.6% (inactive). The activation in assay [10] is 0.234% (inactive); in assay [11] it was 0.148% (inactive).

With `CNC(=O)N(C)c1nc2ccccc2s1`, the Potency result in assay [18], in assay [19], in [5] and in assay [16] was “inactive” throughout. Besides, the compound was called inactive in [1] and in assay [4]. The max response is 0.29% in [6], -2.41% (inactive) in [7], -2.93% (inactive) in assay [12] and -16.4% (inactive) in assay [15]. In assay [8], the activity change % (negative = inhibition) is 9.18% (inactive). Also, the Potency in assay [9] is 27.3 µM (active); in assay [11], 44.7 µM (active).

On to `C[C@H]1[C@H](c2ccc(Cl)cc2)SC(=O)N1C(=O)NC1CCCCC1`, for which, in assay [4], the compound was classed as inactive. Moreover, the Potency entry in assay [5], in [13] and in assay [16] was “inactive” each time. For the same compound, the Potency in assay [9] is 54.5 µM (active). In addition, the activation in [10] is 4.32% (inactive); in [11], 6.81% (inactive). Besides, the max response in assay [12] is -4.71% (inactive); in assay [14] it was -8.81% (inactive).

Take `COP(=O)(OC)Oc1nc(Cl)c(Cl)cc1Cl`: the Potency result in assay [18], in assay [19], in assay [13] and in assay [16] was “inactive” each time. The activation in [20] was -2.92% (inactive); in assay [10], 6.76% (inactive); in assay [11] it was 1.43% (inactive). For the same compound, the outcome in [4] was inactive. Further, the max response in [6] was -0.949%; in assay [12], -0.672% (inactive); in [14], -0.97% (inactive); in [17], 0.764% (inactive). Further, the activity change % (negative = inhibition) in assay [8] was -14.5% (inactive). Moreover, the Potency in assay [9] is 48.6 µM (active).

For `CCNc1nc(NC(C)C)nc(SC)n1`, the call in assay [1] and in assay [4] was inactive. The max response in assay [2] is 5.95%; in [6], -15.6%; in [7], -29% (inactive); in assay [12] it was -2.07% (inactive); in assay [14] it was 4.35% (inactive); in [15] it was -10.8% (inactive). Besides, the max response in assay [17] is -3.53% (inactive). The Potency result in assay [3], in assay [19], in [5], in [9] and in assay [13] was “inactive” in each case. In [8], the activity change % (negative = inhibition) was 5.24% (inactive). Also, the activation in [11] is 0.555% (inactive).

As to `CN/C(=N\[N+](=O)[O-])NCc1cnc(Cl)s1`, the outcome in assay [4] was inactive. In addition, the Potency result in assay [19], in assay [5], in [13] and in [16] was “inactive” throughout. Further, the max response is -9.8% in [6]; -1.36% (inactive) in assay [7]; -0.992% (inactive) in assay [12]; 0.65% (inactive) in assay [14]; -4.28% (inactive) in [15]; 6.52% (inactive) in assay [17]. In assay [8], the activity change % (negative = inhibition) is -15.1% (inactive). In addition, the activation in assay [11] is 1.58% (inactive).

In the case of `CC(O)CN(CC(C)O)CC(C)O` (configuration not stated), the Potency result in assay [18], in [3], in assay [5], in assay [13] and in assay [16] was “inactive” throughout. In addition, the outcome in [1] was inactive. The max response in assay [2] was -32.2%; in assay [6], -0.813%; in assay [7] it was 3.2% (inactive); in assay [12], -2.83% (inactive); in assay [14] it was -8.2% (inactive); in assay [15], -4.13% (inactive). The max response in [17] is -0.821% (inactive). In assay [8], the activity change % (negative = inhibition) is 25% (inactive). The Potency in assay [9] was 54.5 µM (active).

These data come from PubChem BioAssay (NCATS).
